Most compounds without a hit are left out; they make up all but 2.4% or so of the library.
eIF4E-4G inh = eIF4E–eIF4G protein interaction inhibitors, primary screen, biochemical, uHTS, TR-FRET, eIF4GI fragment. AID 782, 2007. Eukaryotic translation initiation factor 4E (Mus musculus) + Eukaryotic translation …. 0.37% of 220,000 active. inhibition, % at 21.7 µM. TR-FRET eIF4E-eIF4GI(517-606) binding, 2 h;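 active = inhibition above about 30%, limit read from the data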
PABP FP inh = PABP poly(A) RNA binding inhibitors, primary screen, biochemical, fluorescence polarization, uHTS | Polyadenylate-binding protein 1 (Homo sapiens), P11940 | inhibition, % at 35 µM | 1% of 290,000 active;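 also: calls also rest on retests at 20 µM and on dose response follow-up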
PERK inhibitor = block of dimerizer-induced PERK translation repression, primary screen, PERK inhibitor project, CHO PERK-DD cells, SEAP luminescence, HTS. Eukaryotic translation initiation factor 2-alpha kinase 3 (Homo sapiens), Q9NZJ5. CHO PERK-DD fusion, SEAP luminescence translation reporter. inhibition, % at 5.6 µM. 0.17% of 220,000 active. AID 1416, 2008;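 active = inhibition above the mean inhibition of all tested compounds plus 3 SD, set separately per screening campaign, cut at about 2.9% in these data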;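 also: PERK kinase domain activated by AP20187 dimerizer at 100 nM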
Target sequence (Q9NZJ5 whole entry, looked up, the tested form may be a part): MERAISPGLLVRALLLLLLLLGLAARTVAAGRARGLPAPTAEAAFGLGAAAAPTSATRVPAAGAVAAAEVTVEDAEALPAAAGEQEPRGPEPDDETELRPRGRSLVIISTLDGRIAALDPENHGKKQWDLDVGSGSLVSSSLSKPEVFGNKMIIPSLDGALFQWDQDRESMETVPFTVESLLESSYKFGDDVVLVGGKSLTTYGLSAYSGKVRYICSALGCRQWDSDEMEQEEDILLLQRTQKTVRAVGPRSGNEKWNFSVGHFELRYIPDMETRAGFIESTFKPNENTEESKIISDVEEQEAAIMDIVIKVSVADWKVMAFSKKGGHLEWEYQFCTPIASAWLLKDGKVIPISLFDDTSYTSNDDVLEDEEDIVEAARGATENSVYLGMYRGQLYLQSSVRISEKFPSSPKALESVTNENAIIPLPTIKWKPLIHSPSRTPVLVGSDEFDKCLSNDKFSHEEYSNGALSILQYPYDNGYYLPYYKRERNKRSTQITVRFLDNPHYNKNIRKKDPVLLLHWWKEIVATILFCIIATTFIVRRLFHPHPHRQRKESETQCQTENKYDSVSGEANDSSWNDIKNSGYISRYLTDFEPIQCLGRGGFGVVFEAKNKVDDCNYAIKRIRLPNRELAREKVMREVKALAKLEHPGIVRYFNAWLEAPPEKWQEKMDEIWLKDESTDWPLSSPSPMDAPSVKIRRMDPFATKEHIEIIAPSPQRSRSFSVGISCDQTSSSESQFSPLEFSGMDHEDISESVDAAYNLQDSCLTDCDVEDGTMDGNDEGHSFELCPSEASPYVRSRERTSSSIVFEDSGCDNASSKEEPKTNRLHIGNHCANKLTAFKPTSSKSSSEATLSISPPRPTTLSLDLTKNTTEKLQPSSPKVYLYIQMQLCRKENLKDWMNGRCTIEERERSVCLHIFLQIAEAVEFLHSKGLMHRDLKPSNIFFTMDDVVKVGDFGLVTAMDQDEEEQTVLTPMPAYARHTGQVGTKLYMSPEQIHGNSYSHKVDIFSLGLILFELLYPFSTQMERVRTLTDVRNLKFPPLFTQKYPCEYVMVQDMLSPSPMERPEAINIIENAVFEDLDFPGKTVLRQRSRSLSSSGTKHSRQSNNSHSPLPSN
PABP1 MLLE inh = inhibitors of PABP1 MLLE–PAM2 peptide binding, primary screen, biochemical, fluorescence polarization, FITC-PAM2, GST-MLLE; Polyadenylate-binding protein 1 (Homo sapiens), P11940; inhibition, % at 20 µM; 0.36% of 360,000 active; in the data active = inhibition above about 35%, passing the limit was not always enough
eIF4H inh = human eIF4H binding inhibitors, primary screen, translation initiation inhibitor project, biochemical, uHTS, fluorescence polarization | Eukaryotic translation initiation factor 4H (Homo sapiens), Q15056 | eIF4H fluorescence polarization binding assay | inhibition, % at 35 µM | 0.94% of 290,000 active | AID 2012, 2009;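 also: calls also rest on retests at 20 µM and on dose response follow-up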
PfM18AAP inh = PfM18AAP inhibitors, malaria aminopeptidase, primary screen, biochemical, QFRET, recombinant enzyme; M18 aspartyl aminopeptidase (Plasmodium falciparum 3D7); H-Glu-NHMec fluorogenic cleavage; inhibition, % at 7.35 µM; 1.2% of 290,000 active;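 active = inhibition above the campaign mean inhibition over all tested compounds plus 3 SD, cut at about 28% in these data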
Hits are given with their value; - = inactive; ? = inconclusive; . = no result given; + = active, no number; [ ] = another dose, or the depositor's remark. Unless noted, no rule for the calls is given here.

SMILES	eIF4E-4G inh	PABP FP inh	PERK inhibitor	PABP1 MLLE inh	eIF4H inh	PfM18AAP inh
CC(C)CC(=O)NC(=S)NNC(=O)c1ccc(NC(=O)C2CCCCC2)cc1	-	+	-	-	61	-
COc1ccc(N2C(=O)/C(=C/c3cccs3)NC2=S)cc1	-	-	-	-	-	-
N#CCc1cnc2ccccc2n1	-	52	-	-	89	-
COc1ccc(-c2[nH]ncc2CN(C)CCN2CCOCC2)cc1F	-	-	3.0	-	-	-
CCN(CC(=O)N1CCN(Cc2ccccc2)CC1)S(=O)(=O)c1ccc(C)cc1	.	-	.	-	-	-
Cc1nc2cc3c(=O)n(C)cnc3cc2n1Cc1ccccc1	.	.	.	-	.	.
CN1N=C(N)c2cn(C3OC(COP(=O)(O)O)C(O)C3O)c3ncnc1c23 (stereo unspecified)	.	.	.	50.9	.	.
CCCn1c(C)cc(C(=O)CN2C(=O)c3cccc(N)c3C2=O)c1C	-	95	-	-	85	-
CCS(=O)(=O)NCC(c1cccnc1)N1CCN(c2ccccc2F)CC1 (stereo unspecified)	-	-	-	-	-	-
Cc1sc2nc(COC(=O)c3cccc(S(=O)(=O)N(C)c4ccccc4)c3)[nH]c(=O)c2c1C	-	?	-	-	?	-
Cc1ccccc1NC(=O)CSc1nnc(-c2ccco2)c(-c2ccco2)n1	-	69	-	-	99	-
NNc1nc2c(F)cccc2s1	-	-	-	-	-	30.4
O=C(c1cn[nH]c1)c1cc(F)ccc1O	-	-	-	-	-	31.2
CCC(C)NC(=O)C1CCC(=O)N1CCc1ccccc1 (stereo unspecified)	.	-	.	-	-	-
COc1ccccc1NC(=O)c1ccc(NC(=O)c2cc3c(s2)CCC3)cc1	41.5	-	-	-	-	-
CC1(C(=O)NS(=O)(=O)C2CC2)CCCN(C(=O)c2ccc(F)cc2Cl)C1 (stereo unspecified)	.	.	.	-	.	.
Cc1ccnc(SCc2cc(=O)c(OC(=O)c3ccco3)co2)n1	-	98.1	-	-	7.6	-
Nc1c(C(=O)Nc2ccc(Br)cc2)sc2nc(-c3ccco3)ccc12	-	50	-	-	81	-
O=C1NN(c2ccccc2)C(=O)/C1=C\c1ccc(-c2cc([N+](=O)[O-])ccc2O)o1	-	18	-	-	92	-
CN(C)c1nc2n(c(=O)n1)C(C#N)CS2 (stereo unspecified)	-	-	-	39.7	-	-
COc1cc(OC)c(-c2nn3c(-c4ccco4)nnc3s2)cc1OC	-	-	-	-	75	-
CCOC(=O)c1c(C)[nH]c(C(=O)N2CCc3cc(OC)c(OC)cc3C2)c1C	.	.	.	-	.	.
O=C1NC(Cc2ccc(O)cc2)c2nc3cc(Cl)ccc3c(=O)n2-c2cc3ccccc3cc21 (stereo unspecified)	.	.	.	-	.	.
O=[N+]([O-])c1ccc(CSc2ccc(S(=O)(=O)N3CCCC3)cn2)cc1	.	.	.	-	.	.
COCCNC(=O)c1c[nH]n2c(=O)cc(C3CCN(C(=O)OC(C)(C)C)CC3)nc12	-	-	3.8	-	-	-
SMILES	eIF4E-4G inh	PABP FP inh	PERK inhibitor	PABP1 MLLE inh	eIF4H inh	PfM18AAP inh
Oc1ccc(/C=N/N2CCOCC2)c(O)c1O	-	+	-	-	98	34
COc1ccc(OC)c(NC(=O)c2c(NC(=O)CCC(=O)O)sc3c2CCCCC3)c1	-	-	-	-	-	37
Cc1onc(-c2ccccc2)c1C(=O)NC(=S)NNC(=O)c1ccncc1	-	-	-	42	-	-
CC(C(=O)Nc1ccc(C(=O)O)c(O)c1)N1C(=O)/C(=C\c2ccco2)SC1=S (stereo unspecified)	.	87	.	-	100	28
COc1ccc(NC(=S)NC(C)Cc2cccs2)cc1 (stereo unspecified)	-	9.7	-	-	108	-
O=C(NC(C(=O)O)c1ccccc1)c1ccccc1 (stereo unspecified)	-	-	-	-	-	-
Cc1oc(-c2ccc(F)cc2)cc1-c1nn2c(-c3ccco3)nnc2s1	.	.	-	.	.	-
O=C(CCc1ccccc1)NNC(=O)COc1ccccc1Cl	.	-	.	-	-	-
COc1ccc(C(=O)N2CCN(S(=O)(=O)c3ccc(C)cc3C)CC2)cc1S(=O)(=O)N1CCOCC1	.	.	.	-	.	.
Clc1ccc(Cl)c(-c2ccc(/C=N/c3ncn[nH]3)o2)c1	-	-	-	-	-	30.2
CC(/C=N/n1c(COc2ccccc2)n[nH]c1=S)=C\c1ccco1	-	-	-	-	-	-
COc1cc(NS(=O)(=O)c2ccc(NC(=S)NC(=O)c3sc4ccccc4c3Cl)cc2)nc(OC)n1	-	-	-	48	-	-
COc1ccc(/C=C2\C(=O)N(c3nc(-c4ccc(Br)cc4)cs3)N=C2c2ccccc2)cc1	.	.	-	.	.	-
CCc1nc2c(OCc3cc(Cl)cc(Cl)c3)cccn2c1N(C=O)Cc1ccc(OC)cc1	.	.	.	-	.	.
CCC(CC)NC(=O)Nc1cccc(C)c1C	-	-	-	-	-	-
Cc1cccc(OCC(=O)NC(=S)NNC(=O)c2ccncc2)c1	.	-	.	-	-	45
Cc1cc2cc(CNC(=O)c3ccc(C)c([N+](=O)[O-])c3)ccc2[nH]1	-	-	-	43.3	-	-
N#CC1=C(N)NC(=S)C(C(N)=O)C1c1ccc(Cl)cc1Cl (stereo unspecified)	-	-	-	-	-	30
Cc1ccc(S(=O)(=O)CCC(=O)OCc2nnc(-c3ccc([N+](=O)[O-])cc3)o2)cc1	.	.	.	-	.	.
CCN1/C(=C/c2ccc3ccccc3[n+]2CC)C=Cc2ccccc21	46[fluorescence artefact?]	-	-	-	-	-
COc1ccc(CC(=O)NC(=S)NNC(=O)COc2c(C)cccc2C)cc1	-	-	-	-	-	47
O=C(O)CCCN1C(=O)/C(=C/c2ccc(-c3nc4ccccc4s3)o2)SC1=S	-	+	-	-	?	-
CCC(CC)C1C(C#N)=C(N)Oc2cc(C)oc(=O)c21 (stereo unspecified)	-	-	-	-	-	-
O=c1nc(/C=C/c2ccc(-c3ccc(F)cc3)o2)cc(C(F)(F)F)[nH]1	-	121	-	.	-	-
c1ccc(CCNc2ccccc2)cc1	.	-	.	.	-	.
SMILES	eIF4E-4G inh	PABP FP inh	PERK inhibitor	PABP1 MLLE inh	eIF4H inh	PfM18AAP inh
Brc1cccc(C2CC(c3ccccc3)n3nnnc3N2)c1 (stereo unspecified)	34	-	-	-	-	-
CN1C(=O)Cc2cc(S(=O)(=O)Nc3ccc(Cl)cc3)ccc21	.	-	.	-	-	29
CN=C1SC(CC(=O)Nc2cccc(C(F)(F)F)c2)C(=O)N1C (stereo unspecified)	-	-	-	-	-	-
CCCc1cc(=O)oc2cc(C)cc(OCC(=O)N3CCC(C(=O)O)CC3)c12	.	-	.	-	-	-
Cc1ccc2sc(NNC(=O)c3cc(=O)c4ccccc4o3)nc2c1C	-	-	-	-	-	30.1
COc1ccc(-c2noc(C(C)NC(=O)c3ccco3)n2)cc1OC (stereo unspecified)	.	-	.	-	-	-
Cc1noc(C)c1C(=O)Nc1cccc(S(=O)(=O)N2CCCCC2)c1	.	.	.	-	.	.

Source: PubChem (several laboratories)
